# Compounds with a hit are over-represented: about 2.5% of the library has one in this group of screens.
# WRN helicase inh-1 = qHTS for Inhibitors of WRN Helicase; WRN helicase unwinding, fluorescent forked duplex, kinetic; Potency, µM (highest dose often 114 µM), for inactives: top-dose activity change, negative = inhibition, most hits filed as inhibitors; 360,000 tested, 0.46% active; further: on the % scale 0 is the no-effect control and ±100 the full control effect; nearly all actives have a fitted effect of over 55% in size
#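 WRN at 20 nM final was preincubated with compound for 15 min at room temperature; reaction started with 100 nM forked duplex oligonucleotide carrying fluorophore and quencher plus 2 mM ATP (final). Unwinding followed kinetically by red fluorescence (ex 525/em 598 nm).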
# Pol iota inh = qHTS for Inhibitors of Polymerase Iota; DNA polymerase iota (Homo sapiens), Q9UNA4; Pol iota fluorescent replication assay, 10 min; Potency, µM (titrated, usually from 115 µM), without a hit: at the highest dose activity, negative = inhibition, most hits filed as inhibitors; 390,000 tested, 1% active; AID 588590, 2011
#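 Pol iota at 10 nM preincubated 15 min with compounds at room temperature; reaction started with fluorescent substrate, 50 nM final. Fluorescence read kinetically at 0 and 10 min; buffer-only wells as negative control.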
# L3MBTL1 block = qHTS Assay for the Inhibitors of L3MBTL1; Lethal(3)malignant brain tumor-like protein 1 (Homo sapiens), Q9Y468; AlphaScreen L3MBTL1–H3K9me1 peptide binding; Potency, µM (top dose mostly 57.1 µM), for the others: at the top dose activity, negative = inhibition, actives largely listed as inhibitors; 230,000 tested, 0.66% active; further: on the % scale 0 is the no-effect control and ±100 the full control effect; nearly all actives have a fitted effect of over 60% in size
#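 First, the protein-peptide complex forms for 30 min at room temperature (L3MBTL1 50 nM, biotinylated H3K9me1 peptide 75 nM). Next, compounds are pin-transferred and incubated 30 min. Finally, AlphaScreen beads are added and read after 30 min.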
# Pol eta inh-1 = qHTS for Inhibitors of Polymerase Eta | DNA polymerase eta (Homo sapiens), Q9Y253 | recombinant Pol eta, fluorescent DNA replication assay | Potency, µM (highest dose often 114 µM), for the others: at the top dose activity change, negative = inhibition, most hits filed as inhibitors | 390,000 tested, 1.2% active; further: on the % scale 0 is the no-effect control and ±100 the full control effect
#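 Fluorescent replication assay: 50 nM final substrate added after a 15 min room-temperature compound preincubation with 10 nM enzyme. Signal taken at 0 min and again at 10 min.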
# POLB inh = qHTS Assay for Inhibitors of DNA Polymerase Beta. Pol beta primer extension/strand displacement, fluorescence kinetic. Potency, µM (top dose mostly 114 µM), inactives show at the highest dose activity change, negative = inhibition, most hits filed as inhibitors. P06746. 340,000 tested, 1.3% active; further: on the % scale 0 is the no-effect control and ±100 the full control effect
#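 10 nM enzyme + cpd, 15 min RT; start with substrate 50 nM final; read 0 min and after 10 min RT. Corrected, normalized data; 4-parameter Hill curve fit.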
# Pol kappa inh-1 = qHTS for Inhibitors of Polymerase Kappa. DNA polymerase kappa (Homo sapiens), Q9UBT6. purified Pol kappa, fluorescent DNA synthesis assay, 10 min. Potency, µM (top dose mostly 107 µM), for inactives: at the top dose activity, negative = inhibition, hits mostly inhibitors. 400,000 tested, 0.53% active; further: on the % scale 0 is the no-effect control and ±100 the full control effect
# Target sequence (Q9UBT6 whole entry, looked up): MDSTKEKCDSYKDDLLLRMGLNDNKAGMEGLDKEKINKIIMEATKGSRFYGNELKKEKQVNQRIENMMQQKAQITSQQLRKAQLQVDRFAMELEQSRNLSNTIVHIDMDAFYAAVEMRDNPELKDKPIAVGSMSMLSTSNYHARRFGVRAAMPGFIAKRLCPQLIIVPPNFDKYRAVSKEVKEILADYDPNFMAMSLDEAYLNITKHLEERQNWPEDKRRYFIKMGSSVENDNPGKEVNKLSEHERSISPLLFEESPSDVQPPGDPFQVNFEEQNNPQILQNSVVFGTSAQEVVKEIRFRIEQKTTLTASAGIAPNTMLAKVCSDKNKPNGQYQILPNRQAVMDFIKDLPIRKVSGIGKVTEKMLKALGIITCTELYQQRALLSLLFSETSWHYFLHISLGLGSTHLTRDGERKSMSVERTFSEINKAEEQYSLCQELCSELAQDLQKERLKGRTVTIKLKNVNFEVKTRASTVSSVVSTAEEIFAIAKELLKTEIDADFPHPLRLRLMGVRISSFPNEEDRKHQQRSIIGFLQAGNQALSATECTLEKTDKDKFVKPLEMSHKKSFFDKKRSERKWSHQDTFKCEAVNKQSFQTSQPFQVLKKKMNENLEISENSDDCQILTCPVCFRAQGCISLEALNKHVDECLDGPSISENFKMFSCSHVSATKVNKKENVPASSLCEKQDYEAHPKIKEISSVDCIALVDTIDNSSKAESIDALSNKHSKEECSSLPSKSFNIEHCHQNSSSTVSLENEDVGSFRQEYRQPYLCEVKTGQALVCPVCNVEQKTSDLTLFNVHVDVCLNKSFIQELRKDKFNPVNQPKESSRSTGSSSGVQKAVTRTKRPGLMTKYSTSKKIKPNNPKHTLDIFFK
#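 Here, compound and 10 nM enzyme are combined for 15 min at room temperature; adding 50 nM substrate (final) starts DNA synthesis, tracked by fluorescence at 0 and 10 min against buffer-only wells.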
# TbPGK inh = qHTS for inhibitors of Phosphogylcerate Kinase: Hit Validation Screen; shares compounds with Pol kappa inh-1; TbPGK coupled GAPDH assay, Kinase-Glo luminescence; Potency, µM (titrated, usually from 57.5 µM), for the others: at the top dose activity change, negative = inhibition, most hits filed as inhibitors; 500 tested, 79% active; further: on the % scale 0 is the no-effect control and ±100 the full control effect; nearly all actives have a fitted effect of over 65% in size
# POLI cherry-pick = qHTS for Inhibitors of Polymerase Iota: Confirmatory Assay for Cherry-picked Compounds. shares compounds with Pol kappa inh-1. Pol iota primer extension, TAMRA/BHQ fluorescence. Potency, µM, hits mostly inhibitors. 1,500 tested, 77% active. AID 720496, 2013
# Pol kappa inh-2 = qHTS for Inhibitors of Polymerase Kappa: Confirmatory Assay for Cherry-picked Compounds; 920 tested, 76% active; purified Pol-kappa, fluorescent strand-displacement substrate; shares compounds with Pol eta inh-1; Potency, µM, most hits filed as inhibitors
# Pol eta inh-2 = qHTS for Inhibitors of Polymerase Eta: Confirmatory Assay for Cherry-picked Compounds | AID 720502, 2013 | Pol eta primer extension, TAMRA/BHQ fluorescence, 10 min | Potency, µM, usual class: inhibitors | shares compounds with Pol eta inh-1 | 2,600 tested, 64% active
# WRN helicase inh-2 = qHTS for Inhibitors of WRN Helicase: Confirmatory Assay for Cherry-picked Compounds | shares compounds with WRN helicase inh-1 | WRN helicase DNA unwinding, fluorescence kinetic | Potency, µM (doses to about 57.1 µM), for the others: at the top dose activity, negative = inhibition, hits mostly inhibitors | 610 tested, 63% active; further: nearly all actives have a fitted effect of over 65% in size
# TO displacement = qHTS for Inhibitors of WRN Helicase: Thiazole Orange DNA Binding Counterscreen; shares compounds with WRN helicase inh-1; AID 720499, 2013; Potency, µM (doses to about 57.1 µM), for the others: top-dose activity change, negative = inhibition, hits mostly inhibitors; thiazole orange DNA binding displacement, fluorescence; 610 tested, 10% active;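 further: drop in dye fluorescence marks compound binding to DNA; on the % scale 0 is the no-effect control and ±100 the full control effect; nearly all actives have a fitted effect of over 60% in size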
# BLM counter = qHTS for Inhibitors of WRN Helicase: BLM Helicase Counterscreen for WRN Inhibitors | shares compounds with WRN helicase inh-1 | Recombinant BLM helicase DNA unwinding, red fluorescence | Potency, µM (titrated, usually from 57.1 µM), for inactives: top-dose activity change, negative = inhibition, hits mostly inhibitors | 610 tested, 60% active | AID 720503, 2013; further: nearly all actives have a fitted effect of over 60% in size
# * hit, by the source's call; i = inactive; ? = inconclusive; / = no result shown; [ ] = dose if it differs, or a comment. The call rests on the fitted dose curve; in most records, active means well fitted curve in the direction sought with a large enough effect; inconclusive means small, poorly fitted or top-dose-only effect, or another doubt; inactive means no such curve, though single readings can be large; an effect the other way counts as inactive or inconclusive. Potency means the concentration at half of the fitted maximal effect.
SMILES,WRN helicase inh-1,Pol iota inh,L3MBTL1 block,Pol eta inh-1,POLB inh,Pol kappa inh-1,POLI cherry-pick,Pol kappa inh-2,Pol eta inh-2,WRN helicase inh-2,TO displacement,BLM counter,others
Cc1ccc(NC(=O)CSC2=C(C#N)C(c3ccco3)CC(=O)N2)cc1 (stereo not given),-3%,6%,/,?,0%,-14%,/,/,/,/,/,/,
COc1ccccc1/C=C/C(=O)c1cc(Br)ccc1OC(=O)c1ccco1,0%,-6%,/,4%,/,-23%,/,/,/,/,/,/,
O=C(CSc1nc2ccccc2n1CCc1ccccc1)c1ccc(O)c(O)c1,7.9µM*,2.8µM*,3.2µM*,3.2µM*,0.5µM*,?,3*,/,3*,6.8µM*,17µM*,1.5µM*,TbPGK inh=1.5µM*
CCOC(=O)C(C)N1C(=O)S/C(=C\c2ccc(-c3ccccc3C(=O)O)o2)C1=O (stereo not given),25µM*,?,/,3.2µM*,22µM*,-17%,17*,3*,17*,15µM*,-6%,22µM*,
O=c1[nH]c(/C=C/c2cccc3ccccc23)nc2ccccc12,5%,83%,0%,-14%,3%,-4%,/,/,/,/,/,/,
O=C1C(=Cc2ccco2)CCC1=Cc1ccco1,3.5µM*,?,/,0.79µM*,/,5µM*,3*,2.7*,5.4*,7.6µM*,2%,7.6µM*,TbPGK inh=18µM*
Cc1cccc(C)c1OCc1cc(=O)n2c(-c3ccccc3)csc2n1,/,18%,/,-3%,-13%,-5%,/,/,/,/,/,/,
CCSc1nnc(NC(=O)CSc2sc3c(O)cc(=O)[nH]c3c2C#N)s1,18µM*,3.5µM*,/,3.5µM*,35µM*,20µM*,42*,9.5*,24*,19µM*,?,?,
CN1CCO/C1=C(\C(Cl)=C(Cl)Cl)[N+](=O)[O-],-12%,40%,21%,5%,0%,5%,/,/,/,/,/,/,
C=CCOc1ccc(/C=C2/C(=O)ON=C2C)cc1OC,?,24%,/,-6%,35%,-6%,/,/,/,/,/,/,
Cc1cccc(N=C2NC(=O)/C(=C/C=C/c3ccco3)S2)c1C,32µM*,3.5µM*,7.9µM*,1.8µM*,2.5µM*,14µM*,67*,/,27*,15µM*,27µM*,8.6µM*,
COc1cc(OC)c(CN2CCN(c3ccc(F)cc3)CC2)cc1Br,5%,-13%,-7%,-18%,-10%,-14%,/,/,/,/,/,/,
Cc1ccc(-n2cccc2/C=C2/C(=N)N3C(=NC2=O)SN=C3S(C)(=O)=O)cc1Cl,?,22µM*,?,14µM*,28µM*,?,84*,/,?,/,/,/,
O=C(N/C=C/c1ccco1)OCc1ccccc1,-4%[11.6 µM],?,-12%,?,?,-43%,/,/,?,/,/,/,
COc1cc(-c2nnc(SCC(=O)Nc3cccc(C#N)c3)o2)cc(OC)c1OC,/,-11%,/,5%,-4%,9%,/,/,/,/,/,/,
CCN1/C(=C/c2ccc3cc(C)ccc3[n+]2CC)Sc2cc(C)c(C)cc21,50µM*,87%,?,?,14µM*,-22%,42*,/,76*,24µM*,22µM*,?,
Cc1ccc(-c2nn3cnnc3s2)cc1NC(=O)c1ccc(-c2cccc(Cl)c2)o1,/,/,/,/,/,/,27*,?,76*,?,163%,?,
CC1(C)C(O)CC[C@]2(C)C1CC[C@@]1(C)C2C(=O)C=C2[C@@H]3C[C@@](C)(C(=O)O)CC[C@@]3(C)CCC21C (stereo not given in full),/,/,/,/,/,-6%[60.1 µM],/,/,/,/,/,/,
Cc1cc(NC(=O)CSc2cn(CCNC(=O)c3ccccc3)c3ccccc23)no1,32µM*,?,/,?,19%,11µM*,8.4*,/,11*,12µM*,-14%,3.4µM*,TbPGK inh=1.2µM*
O=C(CCSCCC(=O)NCc1ccco1)NCc1ccco1,13µM*,-69%,?,11µM*,22µM*,?,34*,/,27*,22µM*,-13%,17µM*,
N=C1/C(=C\c2ccc(SCc3ccccc3)o2)C(=O)N=C2SC=NN12,-13%,13%,/,-7%,?,-20%,/,/,/,/,/,/,
Cc1cccc(C(=O)Oc2ccc(/C=N/NC(=O)c3cc(O)cc(O)c3)cc2)c1,35µM*,18µM*,/,7.9µM*,7.1µM*,50µM*,67*,15*,34*,22µM*,?,14µM*,

# Assay outcomes from PubChem.
